# Shown is part of a subset that was picked to be rich in the strongest signals.
# Legend:
# Experiment in all cases: glycan array binding signal (z-score within array); higher = stronger binding
# Conditions in all cases: glycan notation: IUPAC condensed, linker removed
# [1] = biological target: GlcNAc(a1-4)Gal(b1-4)GalNAc
# How it was run: (§1)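 From the Consortium for Functional Glycomics database, 3228 arrays were curated, keeping only those whose protein sequence was available. Binding is given as a within-array Z-score averaged across arrays sharing a protein sequence and across linkers. Negative Z-scores can be read as non-binding.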
# [2] = biological target: GlcNAc(a1-4)Gal(b1-4)GlcNAc(b1-3)Gal(b1-4)GlcNAc(b1-3)Gal(b1-4)GlcNAc
# How it was run: as §1
# [3] = biological target: GlcNAc(b1-2)[GlcNAc(b1-4)]Man(a1-3)[GlcNAc(b1-4)][GlcNAc(b1-2)[GlcNAc(b1-6)]Man(a1-6)]Man(b1-4)GlcNAc(b1-4)[Fuc(a1-6)]GlcNAc
# How it was run: as §1
# [4] = biological target: GlcNAc(b1-2)[GlcNAc(b1-6)]Man(a1-6)[GlcNAc(b1-2)Man(a1-3)]Man(b1-4)GlcNAc(b1-4)[Fuc(a1-6)]GlcNAc
# How it was run: as §1
# [5] = biological target: GlcNAc(b1-3)Gal(b1-4)GlcNAc(b1-3)Gal(b1-4)GlcNAc
# How it was run: as §1
# [6] = biological target: GlcNAc(b1-3)Gal(b1-4)GlcNAc(b1-3)Gal(b1-4)GlcNAc(b1-2)Man(a1-3)[GlcNAc(b1-3)Gal(b1-4)GlcNAc(b1-3)Gal(b1-4)GlcNAc(b1-2)Man(a1-6)]Man(b1-4)GlcNAc(b1-4)[Fuc(a1-6)]GlcNAc
# How it was run: as §1
# [7] = biological target: GlcNAc(b1-3)Gal(b1-4)GlcNAc(b1-3)Gal(b1-4)GlcNAc(b1-2)[GlcNAc(b1-3)Gal(b1-4)GlcNAc(b1-3)Gal(b1-4)GlcNAc(b1-6)]Man(a1-6)[GlcNAc(b1-3)Gal(b1-4)GlcNAc(b1-3)Gal(b1-4)GlcNAc(b1-2)Man(a1-3)]Man(b1-4)GlcNAc(b1-4)[Fuc(a1-6)]GlcNAc
# How it was run: as §1
# [8] = biological target: GlcNAc(b1-4)GlcNAc(b1-4)GlcNAc(b1-4)GlcNAc(b1-4)GlcNAc
# How it was run: as §1
# [9] = biological target: Man(a1-2)Man(a1-3)[Man(a1-2)Man(a1-6)]Man
# How it was run: as §1
# [10] = biological target: Man(a1-2)Man(a1-3)[Man(a1-2)Man(a1-6)]Man(a1-6)[Man(a1-2)Man(a1-2)Man(a1-3)]Man
# How it was run: as §1
# [11] = biological target: Man(a1-3)[Man(a1-6)]Man(a1-6)[Man(a1-2)Man(a1-3)]Man(b1-4)GlcNAc(b1-4)GlcNAc
# How it was run: as §1
# [12] = biological target: Man(a1-3)[Man(a1-6)]Man(a1-6)[Man(a1-3)]Man
# How it was run: as §1
# Man(a1-6)Man = biological target: Man(a1-6)Man
# How it was run: as §1
# [13] = biological target: Neu5Ac(a2-3)Gal(b1-4)GlcNAc(b1-3)Gal(b1-4)GlcNAc(b1-3)Gal(b1-4)GlcNAc(b1-2)Man(a1-3)[Neu5Ac(a2-3)Gal(b1-4)GlcNAc(b1-3)Gal(b1-4)GlcNAc(b1-3)Gal(b1-4)GlcNAc(b1-2)Man(a1-6)]GalNAc
# How it was run: as §1
# [14] = biological target: Neu5Ac(a2-3)Gal(b1-4)GlcNAc(b1-3)Gal(b1-4)GlcNAc(b1-3)[Neu5Ac(a2-3)Gal(b1-4)GlcNAc(b1-3)Gal(b1-4)GlcNAc(b1-6)]GalNAc
# How it was run: as §1
# [15] = biological target: Neu5Ac(a2-3)Gal(b1-4)GlcNAc(b1-3)[Neu5Ac(a2-3)Gal(b1-4)GlcNAc(b1-6)]GalNAc
# How it was run: as §1
# [16] = biological target: Neu5Ac(a2-3)Gal(b1-4)GlcNAc(b1-6)[Gal(b1-3)]GalNAc
# How it was run: as §1
# [17] = biological target: Neu5Ac(a2-3)Gal(b1-4)[Fuc(a1-3)]GlcNAc(b1-2)Man
# How it was run: as §1
# [18] = biological target: Neu5Ac(a2-6)Gal(b1-3)GlcNAc(b1-3)[Gal(b1-4)GlcNAc(b1-6)]Gal(b1-4)Glc
# How it was run: as §1
# [19] = biological target: Neu5Ac(a2-6)Gal(b1-4)GlcNAc
# How it was run: as §1
# [20] = biological target: Neu5Ac(a2-6)Gal(b1-4)GlcNAc(b1-2)Man(a1-6)Man(b1-4)GlcNAc(b1-4)GlcNAc
# How it was run: as §1
# [21] = biological target: Neu5Ac(a2-6)Gal(b1-4)GlcNAc(b1-3)Gal(b1-4)GlcNAc(b1-3)[Neu5Ac(a2-6)Gal(b1-4)GlcNAc(b1-3)Gal(b1-4)GlcNAc(b1-6)]GalNAc
# How it was run: as §1
# [22] = biological target: Neu5Ac(a2-6)Gal(b1-4)GlcNAc(b1-3)Gal(b1-4)GlcNAc(b1-6)[Gal(b1-3)]GalNAc
# How it was run: as §1
# [23] = biological target: Neu5Ac(a2-6)Gal(b1-4)GlcNAc(b1-6)[Gal(b1-3)GlcNAc(b1-3)]Gal(b1-4)Glc
# How it was run: as §1
# Neu5Ac(a2-6)GalNAc = biological target: Neu5Ac(a2-6)GalNAc
# How it was run: as §1
# [24] = biological target: Neu5Ac(a2-6)GalNAc(b1-4)GlcNAc
# How it was run: as §1
# [25] = biological target: Neu5Ac(a2-6)GalNAc(b1-4)GlcNAc6S
# How it was run: as §1
# [26] = biological target: Neu5Ac(a2-6)GlcNAc(b1-4)GlcNAc
# How it was run: as §1
# [27] = biological target: Neu5Ac(a2-8)Neu5Ac(a2-3)Gal(b1-4)Glc
# How it was run: as §1
binder,measurement,setting,value
Aap brpt (Staphylococcus epidermidis) (protein) VDGDPITSTEEIPFDKKREFDPNLAPGTEKVVQKGEPGTKTITTPTTKNPLTGEKVGEGEPTEKITKQPVDEIVHYGGEEIKTGHKDEFDPNAPKGSQTTQPGKPGVKNPDTGEVVTPPVDDVTKYGPVDGDPITSTEEIPFDKKREFDPNLAPGTEKVVQKGEPGTKTITTPTTKNPLTGEKVGEGEPTEKITKQPVDEIVHYGGEEIKPGHKDEFDPNAPKGSQEDVPGKPGVKNPDTGEVVTPPVDDVTKYGPVDGDSITSTEEIPFDKKREFDPNLAPGTEKVVQKGEPGTKTITTPTTKNPLTGEKVGEGEPTEKITKQPVDEIVHYGGEQIPQGHKDEFDPNAPVDSKTEVPGKPGVKNPDTGEVVTPPVDDVTKYGPVDGDSITSTEEIPFDKKREFDPNLAPGTEKVVQKGEPGTKTITTPTTKNPLTGEKVGEGKSTEKVTKQPVDEIVEYGPTK,glycan array binding signal (z-score),[1],-1.15
same,glycan array binding signal (z-score),[2],0.541
same,glycan array binding signal (z-score),[3],0.314
same,glycan array binding signal (z-score),[4],-0.222
same,glycan array binding signal (z-score),[5],-0.363
same,glycan array binding signal (z-score),[6],2.65
same,glycan array binding signal (z-score),[7],3.02
same,glycan array binding signal (z-score),[8],-1.51
same,glycan array binding signal (z-score),[9],-0.923
same,glycan array binding signal (z-score),[10],2.59
same,glycan array binding signal (z-score),[11],2.29
same,glycan array binding signal (z-score),[12],-1
same,glycan array binding signal (z-score),Man(a1-6)Man,1.21
same,glycan array binding signal (z-score),[13],1.19
same,glycan array binding signal (z-score),[14],0.565
same,glycan array binding signal (z-score),[15],0.328
same,glycan array binding signal (z-score),[16],-0.96
same,glycan array binding signal (z-score),[17],0.096
same,glycan array binding signal (z-score),[18],-0.86
same,glycan array binding signal (z-score),[19],-0.403
same,glycan array binding signal (z-score),[20],-0.15
same,glycan array binding signal (z-score),[21],2.85
same,glycan array binding signal (z-score),[22],2.73
same,glycan array binding signal (z-score),[23],0.258
same,glycan array binding signal (z-score),Neu5Ac(a2-6)GalNAc,1.84
same,glycan array binding signal (z-score),[24],0.115
same,glycan array binding signal (z-score),[25],-0.313
same,glycan array binding signal (z-score),[26],2.43
same,glycan array binding signal (z-score),[27],-0.002
